Assay: binders from COS7 lysate, DM2A8 probe, primary screen, torsin A project, cell lysate, small-molecule microarray, fluorescence 635/667 (AID 1065)
Details: higher = more signal, COS7 lysate expressing mutant human TOR1A

Question: For `COC(=O)[C@@]1(Cc2ccc(OC)cc2)[C@H]2c3cc(C(=O)N(C)C)n(Cc4ccc(C)c(F)c4F)c3C[C@H]2CN1C(=O)c1ccccc1`, which composite z-score is on record?
Answer: Its composite z-score is 0.251.

Question: For `CCCC=C(CCC)[C@@H](NS(=O)(=O)c1ccc(-c2ccccc2)cc1)c1ccc(C(=O)OC)cc1`, which composite z-score is on record?
Answer: Its composite z-score is -0.337.

Question: With `CCOC(=O)[C@H]1C/C=C/C[C@H](C(=O)OCC)C(=O)O[C@H]2[C@@H](OC)O[C@H](CO)[C@@H](OC(=O)Nc3ccc(Br)cc3)[C@@H]2OC1=O` as the compound, how does the composite z-score read?
Answer: Its composite z-score is 0.475.

Question: With `C=C[C@H](OC)[C@@H](OC(=O)Nc1ccc(SC)cc1)c1ccc(O)c(F)c1` as the compound, how does the composite z-score read?
Answer: The composite z-score was -0.22.

Question: Which composite z-score does the source give for `COCCOC(=O)N1C(=O)[C@@]2(c3cc(C#CCNC(N)=O)ccc31)[C@H](c1ccc(OCCO)cc1)N1[C@H](c3ccccc3)[C@H](c3ccccc3)OC(=O)[C@H]1[C@@H]2C(=O)N1CCCCCCC1` here?
Answer: Its composite z-score is 0.0698.

Question: Which composite z-score does the source give for `CN(C)c1ccc(C(O)C2C=CC3C(=O)NC(=O)C3N2Nc2ccc(Cl)cc2Cl)cc1` (configuration not stated) here?
Answer: Its composite z-score is -0.0467.

Question: Which composite z-score does the source give for `COCCOC(=O)N1C(=O)[C@@]2(c3cc(C#CCC(C(=O)OC)C(=O)OC)ccc31)[C@H](C(=O)N1CCN(c3ncccn3)CC1)[C@H]1C(=O)O[C@H](c3ccccc3)[C@H](c3ccccc3)N1[C@@H]2c1ccc(O)cc1` here?
Answer: The composite z-score was 1.47.

Question: Which composite z-score does the source give for `COCCOC(=O)N1C(=O)[C@@]2(c3ccccc31)[C@H](C(=O)N1CCc3cc(OC)c(OC)cc3C1)[C@H]1C(=O)O[C@H](c3ccccc3)[C@H](c3ccccc3)N1[C@@H]2c1ccccc1OCCO` here?
Answer: Its composite z-score is 0.409.

Question: With `CC(C)=C1C(=O)C(c2ccccc2)=C2CN3C(=O)N(CCc4ccccc4)C(=O)[C@]3(Cc3ccccc3)[C@H]21` as the compound, how does the composite z-score read?
Answer: Its composite z-score is -0.463.

Question: Which composite z-score does the source give for `CO[C@H]1COC(=O)CC=C[C@H](C)COC(=O)[C@@H](OCc2ccccc2)C=C[C@@H]1C` here?
Answer: The composite z-score was 2.14.

Question: For `[N-]=[N+]=NCc1ccccc1C[C@@]1(C(=O)N2CCOCC2)N=C(c2ccc(OCCCO)cc2)O[C@@H]1c1ccccc1N=[N+]=[N-]`, which composite z-score is on record?
Answer: The composite z-score was 0.968.

Assay: binders of probe aFGF2 on microarray, primary screen, stem cell growth factor project, biochemical, small-molecule microarray, fluorescence 635/667 (AID 1067);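 also: measures binding of biotinylated aFGF2 protein to printed compounds on slides; z-score merges feature fluorescence and signal-to-noise across triplicate slides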
Details: higher = more signal

Question: Which composite z-score does the source give for `CO[C@@H]1COC(=O)CC=C[C@@H](C)[C@H](OC)COC(=O)CC=C[C@H]1C` here?
Answer: Its composite z-score is -0.14.

Question: For `O=C1O[C@H](c2ccccc2)[C@H](c2ccccc2)N2[C@H]1[C@@H](C(=O)Nc1nc3ccccc3s1)[C@]1(C(=O)Nc3ccc(C#CC4(O)CCCCCC4)cc31)[C@H]2c1ccc(O)cc1`, which composite z-score is on record?
Answer: The composite z-score was -0.0407.

Question: For `O=C1O[C@@H](c2ccccc2)[C@@H](c2ccccc2)N2[C@@H](c3ccccc3OCCO)[C@]3(C(=O)Nc4ccc(C#CC5=CCCCC5)cc43)[C@@H](C(=O)O)[C@H]12`, which composite z-score is on record?
Answer: The composite z-score was 0.0248.

Question: Which composite z-score does the source give for `O=C1O[C@@H](c2ccccc2)[C@@H](c2ccccc2)N2[C@@H](c3ccc(O)cc3)[C@]3(C(=O)Nc4ccccc43)[C@@H](C(=O)N3CCN(c4ncccn4)CC3)[C@H]12` here?
Answer: The composite z-score was 0.142.

Question: For `C[N+](C)(C)CCCCNC(=O)[C@@H]1C[C@@H]2C(=O)N3CCC[C@H]3C(=O)N2[C@@H]1c1cccc(OCCO)c1`, which composite z-score is on record?
Answer: The composite z-score was -0.148.

Question: For `C=CC[C@@]1(C(=O)N2CCOCC2)N=C(c2ccc(OCCCO)cc2)O[C@@H]1c1ccccc1`, which composite z-score is on record?
Answer: The composite z-score was -0.117.

Question: For `CCC#CCN(Cc1ccccc1Br)[C@H](/C=C/c1ccccc1)[C@@H](O)Cc1ccccc1`, which composite z-score is on record?
Answer: Its composite z-score is -0.176.

Question: With `O=C(NCc1ccccc1)c1ccc(Br)cc1[N+](=O)[O-]` as the compound, how does the composite z-score read?
Answer: Its composite z-score is -0.138.

Question: For `CC(C)N1CC=CC23O[C@@H]4/C=C\CCCOC(=O)C4[C@H]2C(=O)N(CCCCCO)[C@@H]3C1=O` (some centres not stated), which composite z-score is on record?
Answer: Its composite z-score is -0.226.

Question: With `O=C1OCC=C[C@H]2OC34C=CCN(Cc5ccccc5)C(=O)[C@H]3N(CCO)C(=O)[C@@H]4[C@@H]12` (some centres not stated) as the compound, how does the composite z-score read?
Answer: The composite z-score was -0.149.

Question: With `O=C1O[C@H](c2ccccc2)[C@H](c2ccccc2)N2[C@H]1[C@@H](C(=O)NC[C@H](O)c1ccccc1)[C@]1(C(=O)Nc3ccc(C#CC4=CCCCC4)cc31)[C@H]2c1ccc(OCCO)cc1` as the compound, how does the composite z-score read?
Answer: Its composite z-score is -0.0579.

Question: For `COc1ccc(-c2ccccc2[C@@H]2N[C@H](C(=O)O)CC[C@H]2C)cc1`, which composite z-score is on record?
Answer: The composite z-score was -0.132.

Question: Which composite z-score does the source give for `CCOC(=O)C[C@H]1[C@H](OC(=O)c2cc3ccccc3oc2=O)[C@@H](NC(=O)C2CCCCC2)c2cc(OCCCO)ccc2N1C(=O)c1ccc2ccccc2n1` here?
Answer: Its composite z-score is -0.179.

Question: Which composite z-score does the source give for `NC(=O)NCC#Cc1ccc2c(c1)[C@]1(C(=O)N2)[C@H](C(=O)N2CCCCCCC2)[C@H]2C(=O)O[C@H](c3ccccc3)[C@H](c3ccccc3)N2[C@@H]1c1ccccc1OCCO` here?
Answer: The composite z-score was 0.876.

Question: With `Cc1ccc(N2C(=O)c3ccccc3[C@@H](C(=O)NCc3ccccc3)[C@@H]2c2ccc(CO)cc2)nc1` as the compound, how does the composite z-score read?
Answer: The composite z-score was -0.128.

Question: With `COC(=O)C(CC#Cc1ccc2c(c1)[C@]1(C(=O)N2)[C@H](C(=O)N2CCCCCCC2)[C@H]2C(=O)O[C@H](c3ccccc3)[C@H](c3ccccc3)N2[C@@H]1c1ccc(O)cc1)C(=O)OC` as the compound, how does the composite z-score read?
Answer: The composite z-score was -0.167.

Question: With `COc1ccc([Si](C)(C)[C@@H]2[C@@H](CCO)O[C@]3(C(=O)N(Cc4ccc(NC(=O)[C@H](C)O)cc4)c4ccccc43)[C@H]2C)cc1` as the compound, how does the composite z-score read?
Answer: The composite z-score was -0.0606.

Question: Which composite z-score does the source give for `C=CCNC(=O)[C@@H]1[C@H]2C(=O)O[C@H](c3ccccc3)[C@H](c3ccccc3)N2[C@H](c2ccc(OCCO)cc2)[C@@]12C(=O)N(C(=O)OCCOC)c1ccc(C#CC3(O)CCCCCC3)cc12` here?
Answer: The composite z-score was 0.126.

Question: With `CC1CC/C=C\[C@H]2OC34C=CCN(Cn5nnc6ccccc65)C(=O)[C@H]3N(C(C)CO)C(=O)[C@@H]4C2C(=O)O1` (some centres not stated) as the compound, how does the composite z-score read?
Answer: Its composite z-score is -0.171.

Question: For `COc1ccc([Si](C)(C)[C@H]2[C@H](CC(=O)N(CCO)Cc3ccccc3)O[C@@]3(C(=O)N(C)c4ccccc43)[C@@H]2C)cc1`, which composite z-score is on record?
Answer: Its composite z-score is 0.0248.

Question: Which composite z-score does the source give for `CO[C@H]1COC(=O)[C@H](CCSC)NC(=O)CC=C[C@@H](C)COC(=O)[C@@H](OCc2ccccc2)C=C[C@@H]1C` here?
Answer: Its composite z-score is -0.294.

Question: For `C=CCOC(=O)[C@@H]1[C@H]2C(=O)O[C@H](c3ccccc3)[C@H](c3ccccc3)N2[C@H](c2ccc(OCCOC(=O)[C@H]3C[C@H]4C(=O)N[C@@H](CCCCNC(C)=O)C(=O)N4[C@H]3c3ccc(O)cc3)cc2)[C@@]12C(=O)Nc1ccc(I)cc12`, which composite z-score is on record?
Answer: The composite z-score was 0.0435.

Question: With `O=[N+]([O-])c1ccc(C[n+]2ccc3ccc(O)cc3c2)o1` as the compound, how does the composite z-score read?
Answer: Its composite z-score is -0.146.

Question: With `COCCOC(=O)N1C(=O)[C@@]2(c3cc(C#CC4=CCCCC4)ccc31)[C@H](C(=O)NC[C@H](O)c1ccccc1)[C@H]1C(=O)O[C@H](c3ccccc3)[C@H](c3ccccc3)N1[C@@H]2c1ccccc1OCCO` as the compound, how does the composite z-score read?
Answer: The composite z-score was 0.126.

Question: For `CCOC(=O)C1=CC[C@@H](c2ccc(-c3ccc(OCc4ccccc4)cc3)c(OC)c2)N(S(=O)(=O)c2ccc(C)cc2)[C@H]1c1ccccc1`, which composite z-score is on record?
Answer: The composite z-score was 0.0188.

Question: For `COC(=O)[C@@]1(Cc2ccc(OC)cc2)[C@H]2c3cc(C(=O)N(C)C)n(Cc4ccc(C)c(F)c4F)c3C[C@H]2CN1C(=O)c1ccccc1`, which composite z-score is on record?
Answer: Its composite z-score is 0.162.

Question: For `CCCC=C(CCC)[C@@H](NS(=O)(=O)c1ccc(-c2ccccc2)cc1)c1ccc(C(=O)OC)cc1`, which composite z-score is on record?
Answer: The composite z-score was -0.0363.

Question: Which composite z-score does the source give for `CCOC(=O)[C@H]1C/C=C/C[C@H](C(=O)OCC)C(=O)O[C@H]2[C@@H](OC)O[C@H](CO)[C@@H](OC(=O)Nc3ccc(Br)cc3)[C@@H]2OC1=O` here?
Answer: The composite z-score was -0.108.

Question: With `C=C[C@H](OC)[C@@H](OC(=O)Nc1ccc(SC)cc1)c1ccc(O)c(F)c1` as the compound, how does the composite z-score read?
Answer: The composite z-score was -0.0493.

Question: With `COCCOC(=O)N1C(=O)[C@@]2(c3cc(C#CCNC(N)=O)ccc31)[C@H](c1ccc(OCCO)cc1)N1[C@H](c3ccccc3)[C@H](c3ccccc3)OC(=O)[C@H]1[C@@H]2C(=O)N1CCCCCCC1` as the compound, how does the composite z-score read?
Answer: Its composite z-score is 0.128.

Question: With `CN(C)c1ccc(C(O)C2C=CC3C(=O)NC(=O)C3N2Nc2ccc(Cl)cc2Cl)cc1` (configuration not stated) as the compound, how does the composite z-score read?
Answer: The composite z-score was 0.021.

Question: For `COCCOC(=O)N1C(=O)[C@@]2(c3cc(C#CCC(C(=O)OC)C(=O)OC)ccc31)[C@H](C(=O)N1CCN(c3ncccn3)CC1)[C@H]1C(=O)O[C@H](c3ccccc3)[C@H](c3ccccc3)N1[C@@H]2c1ccc(O)cc1`, which composite z-score is on record?
Answer: Its composite z-score is 0.0051.

Question: For `COCCOC(=O)N1C(=O)[C@@]2(c3ccccc31)[C@H](C(=O)N1CCc3cc(OC)c(OC)cc3C1)[C@H]1C(=O)O[C@H](c3ccccc3)[C@H](c3ccccc3)N1[C@@H]2c1ccccc1OCCO`, which composite z-score is on record?
Answer: The composite z-score was -0.0009.

Question: For `CC(C)=C1C(=O)C(c2ccccc2)=C2CN3C(=O)N(CCc4ccccc4)C(=O)[C@]3(Cc3ccccc3)[C@H]21`, which composite z-score is on record?
Answer: Its composite z-score is -0.0612.

Question: With `CO[C@H]1COC(=O)CC=C[C@H](C)COC(=O)[C@@H](OCc2ccccc2)C=C[C@@H]1C` as the compound, how does the composite z-score read?
Answer: Its composite z-score is -0.317.

Question: Which composite z-score does the source give for `[N-]=[N+]=NCc1ccccc1C[C@@]1(C(=O)N2CCOCC2)N=C(c2ccc(OCCCO)cc2)O[C@@H]1c1ccccc1N=[N+]=[N-]` here?
Answer: The composite z-score was 0.345.
